Measurements reported in paper PMC9911399, “Two distinct binding modes provide the RNA-binding protein RbFox with extraordinary sequence specificity”.
Where a chain is given by its changes, count along the chain named. In all, about 16,000 sequences were measured (“ka relative to ugcaugu”: median about 0.0091, highest 2% from about 0.032 on). The list comes from a sample in which the highest values are over-represented; it also holds similar and randomly drawn sequences.

T1: RBFOX1 RRM (Homo sapiens, UniProt Q9NWB1 109-208)
T1 sequence: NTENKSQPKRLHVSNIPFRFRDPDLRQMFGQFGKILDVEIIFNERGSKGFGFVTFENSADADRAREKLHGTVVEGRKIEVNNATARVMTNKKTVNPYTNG

B1: CCGCACU (DNA:RNA)
RNA: GGGAGACCGGAAUUCAGAUUGUCCCCGCACUUUAAAUCCCGUCGUAGCCACCA
DNA 1: CAATCTGAATTCCGGTCTCCC
DNA 2: TGGTGGCTACGACGGGATT
B2: CGCCCCU (DNA:RNA)
RNA: B1 RNA with C26G, G27C, A29C
DNA 1: CAATCTGAATTCCGGTCTCCC
DNA 2: TGGTGGCTACGACGGGATT
B3: UUCUAAG (DNA:RNA)
RNA: B1 RNA with C25U, C26U, G27C, C28U, C30A, U31G
DNA 1: CAATCTGAATTCCGGTCTCCC
DNA 2: TGGTGGCTACGACGGGATT
B4: GGUGUGG (DNA:RNA)
RNA: GGGAGACCGGAAUUCAGAUUGUCCGGUGUGGUUAAAUCCCGUCGUAGCCACCA
DNA 1: CAATCTGAATTCCGGTCTCCC
DNA 2: TGGTGGCTACGACGGGATT
B5: AUUAACU (DNA:RNA)
RNA: B1 RNA with C25A, C26U, G27U, C28A
DNA 1: CAATCTGAATTCCGGTCTCCC
DNA 2: TGGTGGCTACGACGGGATT
B6: GUUCCAG (DNA:RNA)
RNA: B4 RNA with G26U, G28C, U29C, G30A
DNA 1: CAATCTGAATTCCGGTCTCCC
DNA 2: TGGTGGCTACGACGGGATT
B7: UAUCCAA (DNA:RNA)
RNA: B1 RNA with C25U, C26A, G27U, A29C, C30A, U31A
DNA 1: CAATCTGAATTCCGGTCTCCC
DNA 2: TGGTGGCTACGACGGGATT
B8: CCACCGU (DNA:RNA)
RNA: B1 RNA with G27A, A29C, C30G
DNA 1: CAATCTGAATTCCGGTCTCCC
DNA 2: TGGTGGCTACGACGGGATT
B9: GUAAUAU (DNA:RNA)
RNA: B4 RNA with G26U, U27A, G28A, G30A, G31U
DNA 1: CAATCTGAATTCCGGTCTCCC
DNA 2: TGGTGGCTACGACGGGATT

target: T1, RBFOX1 RRM; assay: EMSA; HiTS-Eq, 1 nM pool, 10 min; buffer printed only for the single-RNA assays: 10 mM Tris pH 7.5, 150 mM NaCl, 3.4 mM EDTA, 0.001% NP-40, 30 C; settings: tags: His6 N-terminal (pET28a); label: 5' 32P
Method in brief: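 Purified RbFox RRM (wild type or mutant) was equilibrated for 10 min in 50 µL with 1 nM of a 5′-radiolabelled pool of RNA with 7 randomized nucleotides, its flanks annealed to DNA oligonucleotides, across increasing protein concentrations. Free RNA was separated by 8% native PAGE, excised, reverse-transcribed, PCR-barcoded and sequenced on an Illumina HiSeq 2500. Relative association constants came from read-count changes of each variant against the control reaction, normalised to the cognate motif.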

Question: B1 was tested. Which binding signal did it give?
Answer: 0.00621 KA relative to UGCAUGU

Question: With B2 as the binder, how does the binding signal read?
Answer: 0.00718 KA relative to UGCAUGU

Question: With B3 as the binder, how does the binding signal read?
Answer: 0.00998 KA relative to UGCAUGU

Question: Which binding signal does the source give for B4 here?
Answer: 0.0188 KA relative to UGCAUGU

Question: B5 was tested. Which binding signal did it give?
Answer: 0.00102 KA relative to UGCAUGU

Question: For B6, which binding signal is on record?
Answer: 0.0134 KA relative to UGCAUGU

Question: For B7, which binding signal is on record?
Answer: 0.00131 KA relative to UGCAUGU

Question: For B8, which binding signal is on record?
Answer: 0.0012 KA relative to UGCAUGU

Question: Which binding signal does the source give for B9 here?
Answer: 0.00279 KA relative to UGCAUGU
